# According to PubChem BioAssay (NCATS):
# Inconclusive results are not listed. Active and inactive are the calls of the source. Calls come from the whole dose curve; as a rule, active = well fitted cell-killing curve with a large enough effect; inconclusive = small, poorly fitted or top-dose-only effect, or effect the other way; inactive = no such curve, though single readings can be large or run the other way.
# Test: Quantitative High-Throughput drug screen in 47 multiple myeloma cell lines against the NCATS MIPE library collection: XG1_PLB cell viability assay (AID 1919866); note: nearly all actives have a fitted effect of over 35% in size
# Details: CellTiter-Glo ATP, 48 h; series mostly up to 45.8 µM
# In short: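 Myeloma cells (500/well) treated with MIPE 4.0 compounds for 48 h at 37 °C, 5% CO2. Viability read as ATP via CellTiter-Glo luminescence after 5 min at RT; DMSO-only wells = 100%, media-only = 0% viability.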
# Potency is the fitted concentration of half-maximal effect.
row,Structure (SMILES),Potency
1,CCN(CC)Cc1ccc2cc(COC(=O)Nc3ccc(C(=O)NO)cc3)ccc2c1,833 nM (active)
2,CC(=O)OCC(=O)[C@@]1(O)CC[C@H]2[C@@H]3CCC4=CC(=O)CC[C@]4(C)[C@@H]3C(=O)C[C@@]21C,inactive
3,COc1ccc2c(c1OC)C(=O)OC2[C@H]1c2c(cc3c(c2OC)OCO3)CCN1C (stereo partly drawn),41.8 nM (active)
4,COc1cccc2c1C(=O)c1c(O)c3c(c(O)c1C2=O)C[C@@](O)(C(C)=O)C[C@H]3O[C@H]1C[C@H](N)[C@H](O)[C@H](C)O1,105 nM (active)
5,CCOC(=O)N1CCN([N+]([O-])=NOc2ccc([N+](=O)[O-])cc2C#N)CC1,372 nM (active)
6,C[C@H]1O[C@H](O[C@H]2[C@H](O)[C@@H](O)[C@@H](O[C@H]3[C@H](O)[C@@H](O)C(O)O[C@H]3CO)O[C@H]2CO)[C@H](O)[C@@H](O)[C@H]1N[C@H]1C=C(CO)[C@@H](O)[C@H](O)[C@@H]1O (stereo partly drawn),inactive
7,CC[C@H]1OC(=O)[C@H](C)[C@@H](O[C@H]2C[C@@](C)(OC)[C@@H](O)[C@H](C)O2)[C@H](C)[C@@H](O[C@@H]2O[C@H](C)C[C@H](N(C)C)[C@@H]2O)[C@](C)(OC)C[C@@H](C)C(=O)[C@H](C)[C@@H](O)[C@]1(C)O,inactive
8,OC[C@H]1OC(O)C[C@@H](O)[C@H]1O (stereo partly drawn),inactive
9,CN[C@H]1[C@@H](O)[C@@H]2O[C@@H]3O[C@H](C)CC(=O)[C@]3(O)O[C@@H]2[C@@H](NC)[C@H]1O,93.5 nM (active)
10,COc1ccc(S(=O)(=O)Nc2cccnc2Nc2ccc(O)cc2)cc1,16.6 nM (active)
11,CC(=O)N[C@H]1[C@@H]([C@H](O)[C@H](O)CO)OC(C(=O)O)=C[C@@H]1N=C(N)N,inactive
12,COc1cc(C)c(C=CC(C)=CC=CC(C)=CC(=O)O)c(C)c1C,inactive
13,CCCCCCCCc1ccc(CCC(N)(CO)CO)cc1,4180 nM (active)
14,C[C@H](CCC(=O)O)[C@H]1CCC2C3C[C@H](O)[C@@H]4C[C@H](O)CC[C@]4(C)C3CC[C@@]21C (stereo partly drawn),18700 nM (active)
15,Oc1cc(-c2nc(-c3ccccc3)[nH]c2-c2ccncc2)ccc1Cl,2350 nM (active)
16,C[C@H](CCC(=O)O)[C@H]1CC[C@H]2[C@@H]3[C@H](O)C[C@@H]4C[C@H](O)CC[C@]4(C)[C@@H]3CC[C@]12C,inactive
17,NC[C@H]1O[C@H](O[C@H]2[C@@H](O)[C@@H](O[C@H]3O[C@H](CO)[C@@H](O)[C@H](N)[C@@H]3O)[C@H](N)C[C@@H]2N)[C@H](N)C[C@H]1O,inactive

row,Structure (SMILES),Potency
1,COc1cc2c(Nc3ccc(Cl)c(Cl)c3F)ncnc2cc1OCC1C[C@@H]2CN(C)C[C@H]2C1,2350 nM (active)
2,CCOC(=O)[C@H](CCc1ccccc1)N[C@@H](C)C(=O)N1[C@@H](C(=O)O)C[C@H]2CCC[C@@H]21,7430 nM (active)
3,Oc1ccc(-c2ccc(-c3cc(Nc4cccc(CNC5CC5)c4)n[nH]3)cc2)c(O)c1,526 nM (active)
4,C=CCNC1=C2C[C@@H](C)C[C@H](OC)[C@@H](O)[C@@H](C)C=C(C)[C@H](OC(N)=O)[C@@H](OC)C=CC=C(C)C(=O)NC(=CC1=O)C2=O,662 nM (active)
5,CC(C)(O)Cn1c(NC(=O)c2ccc(-c3cn[nH]c3)s2)nc2cc(CN3CCOCC3)ccc21,743 nM (active)
6,CCCc1nc(C(C)(C)O)c(C(=O)O)n1Cc1ccc(-c2ccccc2-c2nn[nH]n2)cc1,inactive
7,COc1cc(OC)cc(-c2ccc3ncc4ccc(=O)n(-c5ccc(N6CCNCC6)c(C(F)(F)F)c5)c4c3c2)c1,526 nM (active)
8,CN(C)CCN1C(=O)c2cccc3cc(N)cc(c23)C1=O,16600 nM (active)
9,COc1cc(C)c(Sc2cnc(NC(=O)c3ccc(CNC(C)C(C)(C)C)cc3)s2)cc1C(=O)N1CCN(C(C)=O)CC1 (stereo not drawn),16600 nM (active)
10,CCNC(=O)Nc1ccc(-c2nc3c(c(N4CCOC[C@H]4C)n2)CCN(C2COC2)C3)cc1,526 nM (active)
11,COC[C@H](NC(=O)c1cnc(C)s1)C(=O)N[C@@H](COC)C(=O)N[C@@H](Cc1ccccc1)C(=O)[C@@]1(C)CO1,74.3 nM (active)
12,COc1cccc2c1C(=O)c1c(O)c3c(c(O)c1C2=O)C[C@@](O)(C(=O)CO)C[C@@H]3O[C@H]1C[C@H](N)[C@H](OC2CCCCO2)[C@H](C)O1 (stereo partly drawn),1870 nM (active)
13,O=c1ccn([C@@H]2O[C@H](CO)[C@H](O)[C@@H]2F)c(=O)[nH]1,5900 nM (active)
14,Cn1cc(CNCC2CCN(c3ncc(C(=O)NO)cn3)CC2)c2ccccc21,52.6 nM (active)
15,CC(=O)NCC(=O)N1[C@H]2CC[C@H]1c1cc(Nc3ncc(C(F)(F)F)c(NC4CCC4)n3)ccc12,332 nM (active)
16,CC(C)N(CC[C@H](c1ccccc1)c1cc(CO)ccc1O)C(C)C,inactive
